Experimental data reported in PubChem BioAssay (NCATS).
Inconclusive results are not listed. Entries that show only a call come without a potency. Activity calls are given as the source filed them. Unless noted, calls follow the shape of the dose curve; as a rule, active = well fitted curve in the direction sought with a large enough effect; inconclusive = small, poorly fitted or top-dose-only effect, or another doubt; inactive = no such curve, though single readings can be large; an effect the other way counts as inactive or inconclusive.

How the values were obtained:
JCK = test: qHTS profiling for inhibitors of Plasmodium falciparum proliferation (AID 504749); also: nearly all actives have a fitted effect of over 60% in size; also: potency is read from the fitted curve at half-maximal effect; settings: P. falciparum in erythrocytes, SYBR Green DNA, 72 h; series mostly up to 28.7 µM
In short: (§1)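 In a 72 h erythrocytic culture (37 C, humidified, 5% CO2) at 2.5% hematocrit and 0.3% starting parasitemia, compounds were tested; SYBR Green I in detergent lysis buffer stained parasite DNA overnight.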

P93_24 = test: as above; settings: P. falciparum in erythrocytes, SYBR Green DNA, 72 h; series mostly up to 28.7 µM
In short: as §1

P94_40 = test: as above; settings: P. falciparum in erythrocytes, SYBR Green DNA, 72 h; series mostly up to 28.7 µM
In short: as §1

PAD = test: as above; settings: P. falciparum in erythrocytes, SYBR Green DNA, 72 h; series mostly up to 28.7 µM
In short: as §1

PC15 = test: as above; settings: P. falciparum in erythrocytes, SYBR Green DNA, 72 h; series mostly up to 28.7 µM
In short: as §1

PC26 = test: as above; settings: P. falciparum in erythrocytes, SYBR Green DNA, 72 h; series mostly up to 28.7 µM
In short: as §1

PC49 = test: as above; settings: P. falciparum in erythrocytes, SYBR Green DNA, 72 h; series mostly up to 28.7 µM
In short: as §1

SC27B = test: as above; settings: P. falciparum in erythrocytes, SYBR Green DNA, 72 h; series mostly up to 28.7 µM
In short: as §1

TAB113 = test: as above; settings: P. falciparum in erythrocytes, SYBR Green DNA, 72 h; series mostly up to 28.7 µM
In short: as §1

TAB165 = test: as above; settings: P. falciparum in erythrocytes, SYBR Green DNA, 72 h; series mostly up to 28.7 µM
In short: as §1

W2 = test: as above; settings: P. falciparum in erythrocytes, SYBR Green DNA, 72 h; series mostly up to 12.8 µM
In short: as §1

[1] = NCATS anti-infectives library activity on the primary C. elegans qHTS viability assay (AID 1745855; calls by dose curve)
In short: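 Titration-based screen in worms: eggs hatched overnight in M9, L1 larvae fed TOP10 capsules in S medium with compound, incubated 21 °C for 7 days; fluorescent objects gated by size and intensity at days 0, 3 and 7.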

[2] = molecular target: Nuclear receptor subfamily 1 group I member 3 (Homo sapiens) (UniProt Q14994); test: Primary qHTS for antagonist of constitutive androstane receptor (CAR) against the NCATS DSHEA and TCM libraries (AID 1794836);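 also: HepG2 cells stably expressing hCAR with CYP2B6 luciferase reporter stimulated by CITCO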
Sequence of Nuclear receptor subfamily 1 group I member 3 (Homo sapiens) (Q14994 whole entry, looked up): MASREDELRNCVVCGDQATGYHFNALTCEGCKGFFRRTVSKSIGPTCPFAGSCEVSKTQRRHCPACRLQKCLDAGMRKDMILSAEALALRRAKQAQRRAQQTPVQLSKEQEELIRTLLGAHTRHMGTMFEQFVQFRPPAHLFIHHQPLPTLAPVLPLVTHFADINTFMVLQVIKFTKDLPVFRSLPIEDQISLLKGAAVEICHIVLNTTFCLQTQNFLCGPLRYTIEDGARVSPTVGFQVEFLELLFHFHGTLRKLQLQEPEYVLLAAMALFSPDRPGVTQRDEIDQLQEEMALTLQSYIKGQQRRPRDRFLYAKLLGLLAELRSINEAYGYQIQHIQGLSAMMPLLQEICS
In short: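 Antagonist mode: CAR reporter luminescence (ONE-Glo) in HepG2-CYP2B6-hCAR cells stimulated with 48 uM CITCO (final) over 24 h at 37 C, compounds titrated; viability read first by CellTiter-Fluor fluorescence.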

[3] = KB-8-5-11 P-gp reporter qHTS against the NCATS DSHEA and TCM libraries (AID 1919977)
In short: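 KB-8-5-11, 500 cells/well, DMEM/10% FBS without colchicine; 4 h attach; cpd titrations, 72 h, 37C/5% CO2; CellTiter-Glo, 30 min RT, luminescence.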

[4] = molecular target: Catechol O-methyltransferase (Homo sapiens) (UniProt P21964); test: Confirmatory Screen for Target Class Profiling of Small Molecule Inhibitors of Methyltransferases (AID 1745852; calls by dose curve); settings: MTase-Glo luminescence, SAH detection, recombinant enzyme; measured here: COMT max response; stronger effect = lower value
Sequence of Catechol O-methyltransferase (Homo sapiens) (P21964 whole entry, looked up): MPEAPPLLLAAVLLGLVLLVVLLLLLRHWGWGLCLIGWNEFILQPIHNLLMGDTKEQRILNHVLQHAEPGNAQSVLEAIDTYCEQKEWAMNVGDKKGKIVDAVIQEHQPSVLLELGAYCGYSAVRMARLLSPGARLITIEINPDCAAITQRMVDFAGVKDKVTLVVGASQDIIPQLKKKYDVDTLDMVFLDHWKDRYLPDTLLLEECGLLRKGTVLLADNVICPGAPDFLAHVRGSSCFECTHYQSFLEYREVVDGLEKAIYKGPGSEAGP

[5] = molecular target: Guanidinoacetate N-methyltransferase (Homo sapiens) (UniProt Q14353); test: as above; settings: MTase-Glo luminescence, SAH detection, recombinant enzyme; activity change, negative = inhibition: at 85.7 µM (top of the series) unless noted
[6] = molecular target: Nicotinamide N-methyltransferase (Homo sapiens) (UniProt P40261); test: as above; settings: MTase-Glo luminescence, SAH detection, recombinant enzyme; measured here: NNMT max response; stronger effect = lower value
Sequence of Nicotinamide N-methyltransferase (Homo sapiens) (P40261 whole entry, looked up): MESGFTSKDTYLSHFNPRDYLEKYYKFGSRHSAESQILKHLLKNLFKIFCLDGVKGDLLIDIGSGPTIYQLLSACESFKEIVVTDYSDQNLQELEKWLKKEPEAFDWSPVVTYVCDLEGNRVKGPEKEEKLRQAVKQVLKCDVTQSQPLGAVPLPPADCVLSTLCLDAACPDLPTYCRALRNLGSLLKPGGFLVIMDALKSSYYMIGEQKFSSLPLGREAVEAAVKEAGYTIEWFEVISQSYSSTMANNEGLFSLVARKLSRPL

[7] = molecular target: Phenylethanolamine N-methyltransferase (Homo sapiens) (UniProt P11086); test: as above; settings: MTase-Glo luminescence, SAH detection, recombinant enzyme; measured here: PNMT max response; stronger effect = lower value
Sequence of Phenylethanolamine N-methyltransferase (Homo sapiens) (P11086 whole entry, looked up): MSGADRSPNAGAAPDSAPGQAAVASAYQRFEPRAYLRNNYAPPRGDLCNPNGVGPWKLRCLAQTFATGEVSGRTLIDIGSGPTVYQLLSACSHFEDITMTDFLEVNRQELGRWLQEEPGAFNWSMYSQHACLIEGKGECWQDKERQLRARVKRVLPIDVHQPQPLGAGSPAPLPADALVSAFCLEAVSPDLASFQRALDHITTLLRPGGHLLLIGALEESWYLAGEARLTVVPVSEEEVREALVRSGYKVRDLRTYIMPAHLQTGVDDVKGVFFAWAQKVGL

[8] = Viability counterscreen for antagonist of constitutive androstane receptor (CAR) against the NCATS DSHEA and TCM libraries (AID 1794837);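 also: compound exposure lasted 24 h before viability reading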
In short: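 Cells: HepG2 line carrying CYP2B6 reporter and hCAR, seeded and attached 5 h. Then pin-transferred test substances plus agonist CITCO at 48 uM final; 24 h incubation; fluorogenic viability reagent, 1 h.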

[9] = Viability counterscreen for agonist of constitutive androstane receptor (CAR) against the NCATS DSHEA and TCM libraries (AID 1794838);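 also: HepG2 cells with CYP2B6 reporter and hCAR plus 0.75 µM PK11195 antagonist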
In short: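 Cell health was measured as CellTiter-Fluor signal in HepG2-CYP2B6-hCAR cells treated for 24 h with substances alongside the hCAR antagonist PK11195 (0.75 uM final).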

[10] = molecular target: Nuclear receptor subfamily 1 group I member 3 (Homo sapiens) (UniProt Q14994); test: Primary qHTS for agonist of constitutive androstane receptor (CAR) against the NCATS DSHEA and TCM libraries (AID 1794839); settings: Potency: CAR antagonist co-added at 0.75 µM unless noted;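 also: HepG2 cells expressing human CAR with a CYP2B6 reporter plus PK11195 antagonist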
In short: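 qHTS, agonist mode: HepG2-CYP2B6-hCAR, 2,500 cells/well, 5 h attach; cpds + PK11195 0.75 µM final; 24 h, 37 °C, 5% CO2. Readouts: CellTiter-Fluor (405/540 nm), then ONE-Glo luminescence.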

[11] = HepG2 viability counterscreen (readout 2: ATP content) against the NCATS DSHEA and TCM libraries (AID 1794840)
In short: (§2)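 Same wells read twice: first fluorescence from cleaved GF-AFC substrate (25 uM final, 30 min, 37C) for live-cell protease, then CellTiter-Glo luminescence after 30 min at room temperature for ATP. HepG2 cells were exposed ~24 h to substances.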

[12] = HepG2 viability counterscreen (readout 1: protease activity) against the NCATS DSHEA and TCM libraries (AID 1794841);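 also: cells exposed to compounds for about 24 h before the protease read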
In short: as §2

[13] = molecular target: Cytochrome P450 2D6 (Homo sapiens) (UniProt P10635); test: qHTS for inhibitors of CYP2D6 against the NCATS DSHEA and TCM libraries (AID 1919972)
Sequence of Cytochrome P450 2D6 (Homo sapiens) (P10635 whole entry, looked up): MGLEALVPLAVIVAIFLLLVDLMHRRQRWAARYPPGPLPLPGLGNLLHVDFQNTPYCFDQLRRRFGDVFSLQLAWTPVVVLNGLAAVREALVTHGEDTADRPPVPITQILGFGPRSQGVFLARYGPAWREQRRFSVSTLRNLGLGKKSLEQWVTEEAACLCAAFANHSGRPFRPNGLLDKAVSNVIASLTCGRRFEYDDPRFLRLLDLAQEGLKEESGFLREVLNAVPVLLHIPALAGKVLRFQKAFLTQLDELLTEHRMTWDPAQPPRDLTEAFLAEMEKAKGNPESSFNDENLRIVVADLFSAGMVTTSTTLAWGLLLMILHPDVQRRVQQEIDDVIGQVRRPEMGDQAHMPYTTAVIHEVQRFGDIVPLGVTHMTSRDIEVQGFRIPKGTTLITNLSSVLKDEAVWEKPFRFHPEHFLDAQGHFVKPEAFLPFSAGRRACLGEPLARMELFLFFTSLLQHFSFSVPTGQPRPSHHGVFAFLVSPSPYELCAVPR
In short: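 qHTS, concentration–response format with most substances from 19.5 nM. CYP2D6 + pro-luciferin substrate, 15 min with compound, then 1x NADPH regen, 30–45 min RT dark. Glo detection 30 min, luminescence. Quinidine control.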

[14] = molecular target: Cytochrome P450 2C19 (Homo sapiens) (UniProt P33261); test: qHTS for inhibitors of CYP2C19 against the NCATS DSHEA and TCM libraries (AID 1919974);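 also: luminescence from luciferin released by CYP2C19 oxidation of a pro-luciferin substrate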
Sequence of Cytochrome P450 2C19 (Homo sapiens) (P33261 whole entry, looked up, canonical isoform): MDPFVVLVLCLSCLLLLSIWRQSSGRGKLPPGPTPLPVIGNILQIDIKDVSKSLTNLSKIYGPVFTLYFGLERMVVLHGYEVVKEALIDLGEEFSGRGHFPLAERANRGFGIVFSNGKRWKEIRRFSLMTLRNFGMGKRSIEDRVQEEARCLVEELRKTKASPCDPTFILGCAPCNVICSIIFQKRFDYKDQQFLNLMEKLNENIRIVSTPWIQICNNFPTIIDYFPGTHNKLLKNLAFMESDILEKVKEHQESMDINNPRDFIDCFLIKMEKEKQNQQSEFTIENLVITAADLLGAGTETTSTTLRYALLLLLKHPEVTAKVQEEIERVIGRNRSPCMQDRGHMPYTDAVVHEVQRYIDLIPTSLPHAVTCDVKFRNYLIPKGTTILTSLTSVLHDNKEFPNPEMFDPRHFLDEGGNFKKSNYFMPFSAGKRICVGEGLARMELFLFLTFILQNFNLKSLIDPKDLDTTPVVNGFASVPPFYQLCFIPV
In short: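 Isoform-specific enzyme and substrate levels; enzyme-free wells as background. Reaction: 1x NADPH regenerating system, 30-45 min, room temperature, shielded from light; luminescent detection reagent added, 30 min.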

[15] = KB-3-1 P-gp reporter qHTS against the NCATS DSHEA and TCM libraries (AID 1919975)
In short: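 KB-3-1 parental line, 1536-well qHTS: cells seeded, ~4 h attachment, pintool compound addition, ~72 h at 37C, then CellTiter-Glo, 30 min RT, luminescence. Concentration-response format.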

[16] = molecular target: Cytochrome P450 1A2 (Homo sapiens) (UniProt P05177); test: qHTS for inhibitors of CYPIA2 against the NCATS DSHEA and TCM libraries (AID 1919976); also: potency is read from the fitted curve at half-maximal effect;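 as to activity change, negative = inhibition: light from luciferin formed by CYP1A2 from a pro-luciferin substrate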
Sequence of Cytochrome P450 1A2 (Homo sapiens) (P05177 whole entry, looked up): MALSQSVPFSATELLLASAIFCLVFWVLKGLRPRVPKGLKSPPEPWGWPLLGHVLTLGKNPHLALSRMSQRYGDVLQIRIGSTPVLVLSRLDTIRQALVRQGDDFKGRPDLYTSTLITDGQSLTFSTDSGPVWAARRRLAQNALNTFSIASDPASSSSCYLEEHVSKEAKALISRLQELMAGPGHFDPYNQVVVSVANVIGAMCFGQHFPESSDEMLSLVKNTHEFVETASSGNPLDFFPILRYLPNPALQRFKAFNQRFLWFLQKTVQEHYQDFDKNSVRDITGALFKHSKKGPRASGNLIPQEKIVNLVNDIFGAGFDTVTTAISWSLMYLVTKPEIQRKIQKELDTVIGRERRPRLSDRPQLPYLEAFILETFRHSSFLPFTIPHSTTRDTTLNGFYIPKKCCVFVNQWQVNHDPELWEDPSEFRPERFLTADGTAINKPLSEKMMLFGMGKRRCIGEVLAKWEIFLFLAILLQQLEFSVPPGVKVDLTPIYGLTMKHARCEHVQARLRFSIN
In short: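 Furafylline served as the plate control. Compounds met CYP1A2 and pro-luciferin substrate 15 min before NADPH regeneration solution (1x) was added; after 30-45 min at RT, P450-Glo reagent was added for 30 min and luminescence was measured.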

[17] = qHTS Counterscreen for compound interference against the NCATS DSHEA and TCM libraries (AID 1919978); settings: firefly luciferase detection reagent interference, luminescence;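 also: compounds preincubated with 1 µM D-luciferin or buffer before detection reagent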
In short: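 Compounds, titrated from 19.5 nM to 39.8 uM final, were pinned onto 1 uM D-luciferin or plain 100 mM potassium phosphate. After 15 min at room temperature, luciferin detection reagent was added for 30 min before the luminescence read.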

[18] = Dual reporter qHTS for agonist of Pregnane X Receptor (hPXR) against the NCATS DSHEA and TCM libraries: Fluorescence readout (AID 1920058)
In short: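 In this qHTS counter-read, reporter-bearing HepG2 cells in charcoal-stripped serum received substances for approximately 24 h before viability was assessed fluorometrically with CellTiter-Fluor.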

[19] = molecular target: Nuclear receptor subfamily 1 group I member 2 (Homo sapiens) (UniProt O75469); test: Dual reporter qHTS for agonist of Pregnane X Receptor (hPXR) against the NCATS DSHEA and TCM libraries: Luminescence readout (AID 1920059); also: potency is read from the fitted curve at half-maximal effect
Sequence of Nuclear receptor subfamily 1 group I member 2 (Homo sapiens) (O75469 whole entry, looked up): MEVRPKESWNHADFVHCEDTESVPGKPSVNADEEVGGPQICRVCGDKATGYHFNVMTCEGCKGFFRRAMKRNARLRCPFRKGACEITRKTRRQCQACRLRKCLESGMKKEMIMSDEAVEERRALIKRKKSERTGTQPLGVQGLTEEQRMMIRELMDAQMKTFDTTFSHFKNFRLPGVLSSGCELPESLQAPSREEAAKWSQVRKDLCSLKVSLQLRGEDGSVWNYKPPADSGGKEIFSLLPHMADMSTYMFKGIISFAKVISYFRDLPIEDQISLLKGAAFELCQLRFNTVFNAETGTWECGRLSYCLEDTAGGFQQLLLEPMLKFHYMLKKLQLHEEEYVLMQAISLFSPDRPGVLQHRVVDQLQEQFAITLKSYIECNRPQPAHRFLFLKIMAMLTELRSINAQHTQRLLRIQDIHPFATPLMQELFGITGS
In short: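 Luminescent PXR reporter read (ONE-Glo) after a CellTiter-Fluor viability read, following 24 h, 37C treatment of HepG2 cells stably carrying hPXR-Luc.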

[20] = molecular target: Nuclear receptor subfamily 1 group I member 2 (Homo sapiens) (UniProt O75469); test: Dual reporter qHTS for antagonist of Pregnane X Receptor (hPXR) against the NCATS DSHEA and TCM libraries: Luminescence Readout (AID 1920060);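 also: HepG2 cells carrying hPXR luciferase reporter stimulated with rifampicin at 2 µM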
In short: (§3)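 In antagonist mode, 2 uM rifampicin was added to hPXR-Luc HepG2 cells alongside test substances, incubated 24 h at 37 C; luminescence gave reporter activity, and CellTiter-Fluor fluorescence (405/540 nm) gave viability.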

[21] = Dual reporter qHTS for antagonist of Pregnane X Receptor (hPXR) against the NCATS DSHEA and TCM libraries: Fluorescence Readout (AID 1920061)
In short: as §3

[22] = NCATS anti-infectives library activity on HEK293 viability as a counter-qHTS vs the C. elegans viability qHTS (AID 1745854);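 also: HEK293 cells exposed to compounds for 24 hr before the viability read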
In short: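 Compound titrations (final up to 41.7 uM) were incubated with HEK293 cells for 24 hr at 37C under 5% CO2. Viable cells were quantified with CellTiter-Glo after 10 min at ambient temperature.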

In the case of [Hg+][c]1ccccc1, the Potency (JCK) is reported as 11.2 µM (active), the Potency (P93_24) is reported as “inactive” and the Potency (P94_40) is reported as “inactive”. For the same compound, the Potency (PAD) was “inactive”, the Potency (PC15) was 7.94 µM (active) and the Potency (PC26) was 12 µM (active). The Potency (PC49) was 3.55 µM (active), the Potency (SC27B) was “inactive” and the Potency (TAB113) was “inactive”. For the same compound, the Potency (TAB165) was “inactive” and the Potency (W2) was 12 µM (active).

With COC(=O)C[C@@](O)(CCC(C)(C)O)C(=O)O[C@@H]1C(OC)=C[C@]23CCCN2CCc2cc4c(cc2[C@@H]13)OCO4 the Potency [1] was “inactive”.

In the case of O=c1cc(-c2ccc(O)cc2)oc2cc(O[C@@H]3O[C@H](CO)[C@@H](O)[C@H](O)[C@H]3O[C@@H]3OC[C@](O)(CO)[C@H]3O)cc(O)c12, the Potency [2] is reported as “inactive” and the Potency [3] is reported as “inactive”.

COc1ccc(-c2cc([C@H]3CN4CC[C@H]3C[C@@H]4CN)nc(C)n2)cc1OC gave an activity [4] of 2.55%, an activity change, negative = inhibition [5] of 1.77% and an activity [6] of -94.2%. It also gave an activity [7] of 2.63%.

With COC(=O)C1=CO[C@@H](C)[C@@H]2CN3CC[C@@]4(C(=O)Nc5ccccc54)[C@@H]3CC12 (some centres undefined) the Potency [2] was “inactive”, the outcome [8] was “inactive” and the outcome [9] was “inactive”. The Potency [10] was “inactive”, the outcome [11] was “inactive” and the outcome [12] was “inactive”. The Potency [13] was “inactive”, the Potency [14] was “inactive” and the outcome [15] was “inactive”. The Potency [16] was “inactive”, the Potency [3] was “inactive” and the max response [17] was 3.44% (inactive). For the same compound, the outcome [18] was “inactive”, the Potency [19] was 10 µM (active) and the outcome [20] was “inactive”. For the same compound, the outcome [21] was “inactive”.

Compound CNC1CCc2ccccc21 (centres undefined) has an activity [4] of -8.85%, an activity change, negative = inhibition [5] of 9.32% [at 114 µM] and an activity [6] of -95.4%. It also gave an activity [7] of -50.7%.

For CC[C@H]1CN2CCc3cc(OC)c(OC)cc3[C@@H]2C[C@@H]1C[C@H]1NCCc2cc(O)c(OC)cc21, the Potency [22] was “inactive” and the Potency [1] was “inactive”.

With COc1ccc(-c2coc3cc(O[C@@H]4O[C@H](CO)[C@@H](O)[C@H](O)[C@H]4O)ccc3c2=O)cc1 the Potency [2] was “inactive”.

Compound [Cl][Pt].[NH2-].[NH2-].c1ccncc1 has an activity [4] of -4.9%, an activity change, negative = inhibition [5] of 3.42% [at 57.3 µM] and an activity [6] of -8.73%. It also gave an activity [7] of 0.0118%.

With C[C@@H](N)C(=O)N[C@@H](CO)C(=O)N[C@H](C(=O)N[C@H](C(=O)N[C@H](C(=O)N[C@@H](CC(N)=O)C(=O)N[C@@H](Cc1ccc(O)cc1)C(=O)N[C@H](C(N)=O)[C@@H](C)O)[C@@H](C)O)[C@@H](C)O)[C@@H](C)O the Potency [22] was “inactive”.

With CN(C)C/C=C/C(=O)Nc1cccc(C(OCCN2CCCCC2)c2cc3nccc(C(=O)O)c3s2)c1 (centres undefined) the Potency [22] was “inactive”.

For CC(=O)O[C@H]1[C@H]2[C@@H](OC(=O)Cc3ccccc3)[C@@H](C)C[C@]2(OC(C)=O)C(=O)/C(C)=C/[C@@H]2[C@H](CC[C@@]13CO3)C2(C)C, the Potency [22] was “inactive”.

For CCCCCCCCCCCCCCCCCCCC(=O)O, the Potency [2] was “inactive”, the outcome [8] was “inactive” and the outcome [9] was “inactive”. The Potency [10] was “inactive”, the outcome [11] was “inactive” and the outcome [12] was “inactive”. The Potency [13] was “inactive”, the outcome [15] was “inactive” and the Potency [16] was 22.4 µM (active). The Potency [3] was “inactive”, the max response [17] was 0.104% (inactive) and the outcome [18] was “inactive”. For the same compound, the Potency [19] was “inactive”, the outcome [20] was “inactive” and the outcome [21] was “inactive”.

In the case of CCCC(=O)O[C@H]1CN2CC[C@H](O)[C@@H]2[C@@H](O)[C@@H]1O, the Potency [22] is reported as “inactive”.

For C[C@@H](COc1ccc(Oc2ccccc2)cc1)Oc1ccccn1, the Potency [22] was “inactive”.

With CN(CCc1ccccn1)C[C@H]1CN2CC[C@H]1C[C@@H]2CNC(=O)Nc1ccsc1 the activity [4] was -2.73%, the activity change, negative = inhibition [5] was 6.86% and the activity [6] was 0.703%. The activity [7] was -0.547%.
